Screening data (PubChem BioAssay)
Most compounds without a hit are left out; they make up all but 1.9% or so of the library.
MsrA inhibitor: inhibits bovine methionine sulfoxide reductase A; AID 651718; purified bovine MsrA, absorbance read-out; inhibition, % at 15.5 µM; actives 0.75% (n = 360,000); in the data active means inhibition above about 4.5%;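 further: 0% = vehicle wells with enzyme and 100% = reference inhibitor wells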
HTR5A inv ag: counter-screen for OPRM1-OPRD1 inverse agonists: human HTR5A inverse agonism; HTR5A cell line, luminescence; inhibition, % at 9.3 µM; actives 0.083% (n = 340,000); in the data active means inhibition mostly above about 23%, no sharp cut-off; inactive means mostly below about 18%;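 further: 0% = cells with DMSO and 100% = no-cell wells with DMSO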
Target sequence (P47898 whole entry, looked up): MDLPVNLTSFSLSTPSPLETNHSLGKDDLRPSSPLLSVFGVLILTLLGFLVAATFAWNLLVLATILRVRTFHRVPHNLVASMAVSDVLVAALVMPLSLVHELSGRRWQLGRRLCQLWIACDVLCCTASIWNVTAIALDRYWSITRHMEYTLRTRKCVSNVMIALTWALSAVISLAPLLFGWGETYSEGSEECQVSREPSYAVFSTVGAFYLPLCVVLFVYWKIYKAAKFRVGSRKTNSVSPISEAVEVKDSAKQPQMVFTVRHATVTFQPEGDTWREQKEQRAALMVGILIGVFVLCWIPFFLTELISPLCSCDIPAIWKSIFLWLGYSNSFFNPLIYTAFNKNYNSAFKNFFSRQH
OPRM1-OPRD1 ag: agonists of human mu-delta opioid receptor heterodimerization. P35372+P41143. cells, OPRM1-OPRD1 heterodimerization, luminescence. activation, % at 9.3 µM. actives 0.3% (n = 340,000);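 further: 0% = vehicle-treated cells and 100% = reference agonist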
bovine MsrA act: activators of bovine methionine sulfoxide reductase A | activation, % at 10.6 µM | actives 0.3% (n = 360,000) | purified bovine MsrA, absorbance read-out | AID 602163; in the data active means activation above about 7.5%;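 further: 0% = vehicle and 100% = reference activator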
MOR-DOR inv ag: inverse agonists of human mu-delta opioid receptor heterodimerization; P35372+P41143; cell-based MOR-DOR heterodimer luminescence, inverse agonism; inhibition, % at 9.3 µM; actives 0.21% (n = 340,000); AID 504357; in the data active means inhibition above about 22%, passing the limit was not always enough;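 further: 0% = cells with DMSO and 100% = wells without cells with DMSO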
HTR5A ag ctr: activates human HTR5A in OPRM1-OPRD1 agonist counter-screen | P47898 | HTR5A agonist assay, luminescence, cell-based | activation, % at 9.3 µM | actives 0.61% (n = 340,000); in the data active means activation mostly above about 9.5%, no sharp cut-off; inactive means mostly below about 7.6%;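 further: 0% = cells with vehicle only and 100% = reference agonist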
MOR-DOR ag conf: OPRM1-OPRD1 heterodimer agonism, confirmation; shares compounds with OPRM1-OPRD1 ag; cells, MOR-DOR heterodimerization, luminescence complementation; activation, % at 9.3 µM; actives 45% (n = 830);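 further: 0% = vehicle-treated cells and 100% = reference agonist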
HTR5A ag ctr2: counter-screen for OPRM1-OPRD1 agonists: human HTR5A agonism | HTR5A agonist counterscreen, cell luminescence | actives 8% (n = 830) | shares compounds with OPRM1-OPRD1 ag | activation, % at 9.3 µM; in the data active means activation above about 17%;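 further: 0% = vehicle-treated cells and 100% = reference agonist response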
* = called active by the depositor; i = inactive; / = no result given. Unless noted, no stated cut-off is given here; in the data, active means activation above about 18%; inactive means the rest.

SMILES	MsrA inhibitor	HTR5A inv ag	OPRM1-OPRD1 ag	bovine MsrA act	MOR-DOR inv ag	HTR5A ag ctr	MOR-DOR ag conf	HTR5A ag ctr2
Nc1nonc1C(=O)NCCNCc1c(OCc2ccccc2F)ccc2ccccc12	0	-6	22*	1	-118	2	121*	6
c1cc2c3c(cccc3c1)NC1(CCCC1)N2	1	-3	3	-3	-16	1	/	/
Cc1ccccc1NC(=O)C(=O)c1cn(C)c2ccccc12	0	-8	24*	-10	-116	3	1	-1
CC(C)C[C@@H]1NC(=O)[C@@H]2CSCCS(=O)(=O)N2C1=O	-1	/	/	/	/	/	/	/
O=C(NCC1CCN(C(=O)C(=O)c2cccs2)CC1)c1ccc2c(c1)CCO2	1	/	/	/	/	/	/	/
Cc1cc(NC(=O)CCc2c[nH]c3ccccc23)ccc1Nc1cccnc1	1	/	/	/	/	/	/	/
O=C(C(=O)N1CCC(CNS(=O)(=O)c2cccc3ccccc23)CC1)c1cccs1	0	/	/	/	/	/	/	/
O=C(CCc1ccccc1)NCCC1=CCCCC1	0	10	0	-3	2	-4	/	/
CC/C(=N\NC(=O)c1ccc(CN(C)S(=O)(=O)c2ccc(C)cc2)cc1)c1ccc(OC(F)F)cc1	-1	-6	31*	-3	-165	0	1	1
CCc1cccc(C)c1NC(=S)NCC(c1cccnc1)N(C)C (stereo not given)	1	10	139*	-3	i	-4	129*	2
CSCCC(NS(=O)(=O)c1ccc(C)cc1)C(=O)N1CCN(C(c2ccccc2)c2ccccc2)CC1 (stereo not given)	1	-8	57*	-1	-278	-1	4	8
COc1cccc(NC(=O)COC(=O)Cn2c(C)csc2=O)c1	0	3	-4	-3	16	-1	/	/
NC1=C(Br)C(=O)c2ncccc2C1=O	1	-11	20*	7	-101	3	0	-19
CCN1CCc2c(C#N)c(N3CCOCC3)nc(N3CCOCC3)c2C1	1	-16	-1	-3	6	-1	/	/
Cc1nc2nc(C)n(CCN3CCOCC3)c(=O)c2c(-c2cccc([N+](=O)[O-])c2)c1C(=O)CCCCCCCCCCN1CCC(c2ccccc2)(c2ccccc2)CC1	0	-29	26*	5	-113	8	131*	6
CCOC(=O)C1(Cc2cccc(F)c2)CCN(Cc2cnc(C)s2)CC1	0	-4	22*	0	-113	2	24*	1
COc1cccc(CNS(=O)(=O)c2cc(Br)ccc2Br)c1OC	0	/	/	/	/	/	/	/
CC(C)(C)S(=O)N1C[C@@H]2CC(=O)C(CCO)=C2[C@H]1CCO (stereo not given in full)	1	/	/	/	/	/	/	/
CCOC(=O)C1=CN(Cc2cccc(F)c2)S(=O)(=O)NC1CCc1ccccc1 (stereo not given)	-1	-6	9	1	-42	1	/	/
Cc1nc2cc(NC(=O)c3ccc([N+](=O)[O-])s3)ccc2s1	0	-18	30*	-1	-161	9	1	6
O=C(N[C@H](Cc1ccccc1)C(=O)NCCCN1CCCC1=O)[C@H]1O[C@@H](n2ccc(=O)[nH]c2=O)[C@H](O)[C@@H]1O	0	/	/	/	/	/	/	/
COc1ccccc1CN(Cc1nc2ccccc2c(=O)[nH]1)S(=O)(=O)c1ccc2ccccc2c1	1	5	20*	-2	-120	-2	-1	0
CSCCC(/C(O)=C(\C#N)c1nc2ccccc2[nH]1)N1C(=O)c2ccccc2C1=O (stereo not given)	2	-2	58*	-4	-264	1	49*	1
COC(=O)N1C[C@H](Oc2ncccn2)[C@H]2C[C@@H]1c1ccccc1O2	1	/	/	/	/	/	/	/
COc1ccc(/C=N/Nc2nonc2N)cc1	2	13	1	-5	-5	-5	/	/
Cc1ccc2sc(N(CCCN(C)C)C(=O)c3ccc(S(=O)(=O)N(C)Cc4ccccc4)cc3)nc2c1C	-1	0	40*	-1	-260	0	1	-2
COC(=O)C1=C(C)N(Cc2ccccc2C(F)(F)F)C(=NCc2cc(OC)c(OC)c(OC)c2)NC1c1cccc(C(F)(F)F)c1 (stereo not given)	-1	/	/	/	/	/	/	/
